Measured values from PubChem BioAssay (EPA / NIEHS).
Records with an inconclusive call do not appear. Calls of active or inactive are those of the source. The calls were made as follows: active = hit-call score of the fitted dose curve at least 0.9, where 1 is the maximum; inconclusive = response in the unintended direction; inactive = score below 0.9.

Key:
[1] = Tanguay_ZF_120hpf_SWIM_legacy: (Legacy) Oregon State University Tanguay Lab 120 Hour Post-fertilization zebrafish Assay for Swim Bladder Malformation (AID 2283654);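 also: swim bladder malformation in each larva scored yes or no under brightfield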
Method in brief: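 Scoring is binary for swim bladder defects at 120 hpf, by brightfield inspection of zebrafish larvae. Embryos were exposed singly from 6 hpf after pronase dechorionation, at 28C with 0.64% DMSO; mortality excluded scoring.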

[2] = Tanguay_ZF_120hpf_TRUN_legacy: (Legacy) Oregon State University Tanguay Lab 120 Hour Post-fertilization zebrafish Assay for Truncated Body (AID 2283655)
Method in brief: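 Single dechorionated zebrafish embryos received test chemical from 6 hpf in 0.64% DMSO, kept at 28C. At 120 hpf, brightfield inspection noted any truncated body.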

[3] = Tanguay_ZF_120hpf_NC_legacy: (Legacy) Oregon State University Tanguay Lab 120 Hour Post-fertilization zebrafish Assay for Notochord and Tail Malformation (AID 2283656)
Method in brief: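 Binary scoring of notochord distortion by brightfield microscopy; embryos dying were not scored. Wild-type Tropical 5D embryos, chorion removed, exposed singly and statically from 6 to 120 hpf, 28C, sealed, 0.64% DMSO.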

[4] = Tanguay_ZF_120hpf_TR_legacy: (Legacy) Oregon State University Tanguay Lab 120 Hour Post-fertilization zebrafish Assay for Touch Response (AID 2283667)
Method in brief: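 Binary touch-response endpoint in larvae at 120 hpf after static waterborne exposure from embryo stage (28°C, 0.64% DMSO vehicle, 5 uM trimethyltin chloride as positive control); embryos dead at 24 or 120 hpf excluded; fitted as gain versus DMSO.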

[5] = test system: Thyroperoxidase (TPO), gene 54314; experiment: CCTE_Simmons_AUR_rTPO: CCTE's Amplex UltraRed Assay for Thyroperoxidase (TPO) Inhibition, Simmons Lab (AID 2283662);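 also: potency for loss of signal meaning inhibition of peroxidase activity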
Method in brief: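 Rat thyroid microsomes (5 ug protein) with 25 uM Amplex UltraRed and 300 uM H2O2 in 200 mM phosphate buffer, 30 min at 37C in dark; fluorescence 544/590 nm. Eight concentrations, 5 nM–87.5 uM final, 0.5% DMSO, triplicate biological replicates.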

[6] = CCTE_Simmons_CellTiterGLO_HEK293T: Viability Assessment in CCTE's Assays for Thyroperoxidase (TPO) Inhibition, Simmons Lab (AID 2283665);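 also: cells exposed to compound for 24 h before readout; actives reduce ATP signal below DMSO vehicle meaning cytotoxicity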
Method in brief: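 Luciferase-coupled ATP content after 24 h exposure gives viability; 8-point series from 5 nM to 87.5 uM final in 0.5% DMSO. Human HEK293T cells, 1% FBS medium, three biological replicates, dichlone positive control.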

Measured: AC50

CN(C)C(=O)NC1(c2ccccc2)CCN(CC[C@@]2(c3ccc(F)c(F)c3)CN(C(=O)c3ccccc3)CCO2)CC1
inactive: [1] | [2] | [3] | [4]

CCCC[C@H]1CN(CC2CCOCC2)C(=O)OC12CCN(C1(C)CCN(C(=O)c3c(C)ncnc3C)CC1)CC2
inactive: [1] | [2] | [3] | [4]

COC(=O)CCC(=O)OC
inactive: [1] | [2] | [3] | [4]

CCCCC(CC)COP(=O)(OCC(CC)CCCC)OCC(CC)CCCC (configuration not stated)
inactive: [1] | [2] | [3] | [4]

COC(=O)CCCC(=O)OC
inactive: [1] | [2] | [3] | [4]

OCC(O)CO
inactive: [1] | [2] | [3] | [4]

CCCCCCC(C=O)=Cc1ccccc1
inactive: [1] | [2] | [3] | [4]

CCOCCOCCO
inactive: [1] | [2] | [3] | [4]

c1ccc2occc2c1
inactive: [1] | [2] | [3] | [4]

NC(=Nc1ccccc1)Nc1ccccc1
inactive: [1] | [2] | [3] | [4]

N[C@@H](Cc1c[nH]c2ccccc12)C(=O)O
inactive: [1] | [2] | [3] | [4]

O=C1CCCCC1
inactive: [1] | [2] | [3] | [4]

CCCC(=O)O
inactive: [1] | [2] | [3] | [4]

Cc1ccc(-c2cc(C(F)(F)F)nn2-c2ccc(S(N)(=O)=O)cc2)cc1
inactive: [1] | [2] | [3] | [4]

Nc1nc(Cl)nc2c1ncn2[C@H]1C[C@H](O)[C@@H](CO)O1
inactive: [1] | [2] | [3] | [4]

CS(=O)(=O)c1ccc([C@@H](C[C@H]2CCC(=O)C2)C(=O)Nc2cnccn2)cc1Cl
inactive: [1] | [2] | [3] | [4]

O=[Si]=O
inactive: [1] | [2] | [3] | [4]

CN(C)C(=O)NC1(c2ccccc2)CCN(CCC[C@]2(c3ccc(Cl)c(Cl)c3)CCCN(C(=O)c3ccccc3)C2)CC1
inactive: [1] | [2] | [3] | [4]

CC(=O)OC1CC(C)OC(C)O1 (configuration not stated)
inactive: [1] | [2] | [3] | [4]

NC=O
inactive: [1] | [2] | [3] | [4]

C#CC(O)C(CC)CCCC (configuration not stated)
inactive: [1] | [2] | [3] | [4]

O=C(O)CN(CC(=O)O)CC(=O)O
inactive: [1] | [2] | [3] | [4]

CC(C)(C)c1ccccc1
inactive: [1] | [2] | [3] | [4]

OCC(CO)n1cnc(-c2ccc(F)cc2)c1-c1ccnc(Oc2ccccc2)n1
inactive: [1] | [2] | [3] | [4]

O=C(O)CC(O)(CC(=O)O)C(=O)O
inactive: [1] | [2] | [3] | [4]

CO[C@@H]1COCC[C@@H]1N[C@@H]1CC[C@@](C(=O)N2CCc3ncc(C(F)(F)F)cc3C2)(C(C)C)C1
inactive: [1] | [2] | [3] | [4]

CC(N)=O
inactive: [1] | [3] | [4]

CC(C)(O)c1ccc(CNC(=O)c2cccnc2Oc2ccc(F)cc2)cc1
inactive: [3] | [4]

CC(C)c1cccc(C(C)C)c1
inactive: [2] | [3] | [4]

CCCCC(CC)COC(=O)CCCCCCCC(=O)OCC(CC)CCCC (configuration not stated)
inactive: [1] | [2] | [4]

CC(C)c1cccc(C(C)C)c1NC(=O)NS(=O)(=O)c1cc(C(C)(C)O)co1
inactive: [2] | [3] | [4]

CC(=O)O
inactive: [1] | [2] | [3] | [4]

O=Cc1ccccc1C=O
active: [5] 41.8 µM | [6] 4.91 µM
inactive: [2] | [3] | [4]

CCc1cc(C2=C(C(=O)O)N(c3ccccc3C(F)(F)F)S(=O)(=O)c3ccccc32)cc2c1OCO2
inactive: [1] | [2] | [4]

CCc1nc(N)nc(N)c1-c1ccc(Cl)cc1
inactive: [2] | [3]

CC(C)OC(=O)C(C)(C)Oc1ccc(C(=O)c2ccc(Cl)cc2)cc1
inactive: [1] | [2] | [4]

Cc1ccc(C(C)(C)C)c(O)c1
inactive: [1] | [2] | [4]
active: [5] 30 µM | [6] 22.3 µM

CC(=O)S[C@H](C(=O)N[C@H]1Cc2ccccc2[C@H]2CCC[C@@H](C(=O)O)N2C1=O)C(C)C
inactive: [1] | [2] | [4]

NC1CCCCC1
inactive: [2] | [3] | [4]

O=NO
inactive: [3] | [4]

CSc1ccc(Oc2ccc(S(N)(=O)=O)cc2CN(C)C)cc1C
active: [4] 50.9 µM
inactive: [1] | [2]

CC1=C(C)S(=O)(=O)CCS1(=O)=O
inactive: [1] | [2] | [4]

CC(=O)O[C@]1(C(C)=O)CC[C@H]2[C@@H]3C=C(Cl)C4=CC(=O)[C@@H]5C[C@@H]5[C@]4(C)[C@H]3CC[C@@]21C
inactive: [1] | [4]

Cc1cn([C@H]2C=C[C@@H](CO)O2)c(=O)[nH]c1=O
inactive: [1] | [3] | [4]

CN(C)CCCN(C)CCCN(C)C
inactive: [1] | [3] | [4]

CC(COCC(C)OC(=O)c1ccccc1)OC(=O)c1ccccc1 (configuration not stated)
inactive: [1] | [2] | [4]

C/C=C/C=C/C(=O)O
inactive: [1] | [3] | [4]
active: [5] 48.8 µM | [6] 48.8 µM

CC(=O)OCC(COC(C)=O)OC(C)=O
inactive: [1] | [3]
